High-throughput results: PubChem BioAssay, The Scripps Research Institute Molecular Screening Center
sPLA2-III inh: Blocks human group III sPLA2 activity; QFRET BODIPY PC-A2 liposome hydrolysis, fluorescence; inhibition, % at 12.2 µM; actives 0.56% (n = 370,000);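 active means inhibition above mean plus 3 SD of compounds lying within the high and low control bounds, cut at about 19% in these data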;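 further: 0% = median of test compound wells and 100% = no enzyme DMSO wells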
Target sequence (Q9NZ20 whole entry, looked up): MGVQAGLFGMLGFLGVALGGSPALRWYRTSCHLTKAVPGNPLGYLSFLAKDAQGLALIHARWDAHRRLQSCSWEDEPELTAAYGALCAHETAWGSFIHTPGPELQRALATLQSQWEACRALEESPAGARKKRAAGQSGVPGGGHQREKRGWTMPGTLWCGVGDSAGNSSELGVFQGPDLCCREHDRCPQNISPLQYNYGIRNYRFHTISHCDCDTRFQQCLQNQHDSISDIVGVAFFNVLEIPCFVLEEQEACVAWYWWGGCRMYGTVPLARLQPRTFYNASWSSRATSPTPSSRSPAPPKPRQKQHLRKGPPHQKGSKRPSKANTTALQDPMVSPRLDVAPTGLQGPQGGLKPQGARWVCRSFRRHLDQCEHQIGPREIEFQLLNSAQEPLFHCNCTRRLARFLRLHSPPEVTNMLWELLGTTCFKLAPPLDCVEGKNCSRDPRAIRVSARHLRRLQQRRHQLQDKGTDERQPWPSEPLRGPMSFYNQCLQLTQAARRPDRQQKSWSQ
bovine MsrA act: bovine methionine sulfoxide reductase A activation. purified bovine MsrA, absorbance read-out. AID 602163. activation, % at 10.6 µM. actives 0.3% (n = 360,000); in the data active means activation above about 7.5%;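 further: 0% = vehicle and 100% = reference activator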
MsrA inh: inhibitors of bovine MsrA; purified bovine MsrA, absorbance read-out; inhibition, % at 15.5 µM; actives 0.75% (n = 360,000); AID 651718; in the data active means inhibition above about 4.5%;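 further: 0% = vehicle wells with enzyme and 100% = reference inhibitor wells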
rCAG binder: r(CAG) repeat RNA binding. TO-PRO-1 dye displacement fluorescence. inhibition, % at 3 µM. actives 1.3% (n = 370,000). AID 651821;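 active means inhibition above the plate cutoff, the mean of all test compounds on that plate plus 3 SD, cut at about 35% in these data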;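 further: 0% = DMSO alone and 100% = 100 µM mitoxantrone as full dye displacement; higher means more dye released from RNA so lower well fluorescence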
rCAG binder conf: r(CAG) RNA repeat binding, confirmation; shares compounds with rCAG binder; TO-PRO-1 dye displacement fluorescence; inhibition, % at 3 µM; AID 652065; actives 70% (n = 4,300);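 active means inhibition above a per-plate cutoff, the mean inhibition of sample wells plus 3 SD, cut at about 35% in these data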;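 further: loss of TO-PRO-1 fluorescence as compound displaces dye from 1x1 AA loop RNA; 0% = DMSO only wells and 100% = 100 µM mitoxantrone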
DNA CAG counter: disrupts DNA CAG TO-PRO-1 complex, flagging rCAG hits; d(CAG) DNA oligo TO-PRO-1 dye displacement, fluorescence; actives 94% (n = 4,300); inhibition, % at 3 µM; shares compounds with rCAG binder; AID 652068;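 active means inhibition above its plate's cutoff, the mean test-well inhibition plus 3 SD, cut at about 4.8% in these data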;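 further: 0% = DNA dye mix with DMSO and 100% = 100 µM mitoxantrone; hits displace the dye from DNA and so lower well fluorescence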
An asterisk follows results filed as active; / = not tested or not shown. Only some compounds are listed: those with a hit (about 2.8% of all), similar ones and a draw of the others.

SMILES | sPLA2-III inh | bovine MsrA act | MsrA inh | rCAG binder | rCAG binder conf | DNA CAG counter
CCOC(=O)C1=C(C)N=c2s/c(=C/c3ccc(OCC(=O)O)c(OC)c3)c(=O)n2C1c1ccc(Cl)cc1 (stereo not drawn) | -41.2 | -2.1 | 2.4 | 44.2* | 54.4* | 16.3*
O=c1ccc2cc([N+](=O)[O-])c(CCO)cc2o1 | 6.2 | -1.7 | 0.5 | 2.8 | / | /
COc1cc(C(=O)Nc2c(C(=O)O)[nH]c3ccccc23)cc(OC)c1OC | -3.5 | -8.4 | 2.3 | 26.4 | / | /
Cc1ccc(CN2C(=O)S/C(=C\c3ccccc3OCC(=O)O)C2=O)cc1 | -26.6 | -4.6 | 1.8 | 60.5* | 63.5* | 17.7*
CCOc1ccc(-n2c(O)c(/C=N/NC(=O)C3COc4ccccc4O3)c3ccccc3c2=O)cc1 (stereo not drawn) | 13.4 | -3.5 | 4.0 | 76.2* | 73.9* | 36.8*
CC1(C(=O)NS(=O)(=O)c2ccc3c(c2)CCO3)CCN1C(=O)C1(c2ccc(Cl)cc2)CCC1 (stereo not drawn) | -2.7 | -5.7 | 1.5 | 35.7* | 32.0 | 3.8
O=C(CS(=O)(=O)c1ccccc1)N(CCCN1CCOCC1)c1nc2c(F)cccc2s1 | 6.7 | -2.5 | 1.6 | 2.1 | / | /
Cc1cc(NS(=O)(=O)c2ccc(NC(=O)CCCOc3ccccc3C)cc2)no1 | -21.6 | -1.8 | 0.1 | 37.8* | 33.7 | 8.8*
CCCCSc1nnc(C)c(=O)[nH]1 | 6.1 | -5.2 | -0.2 | -1.1 | / | /
Cc1csc(=O)n1CCC(=O)NCc1ccc(F)cc1 | 13.1 | -1.9 | 1.0 | -1.7 | / | /
O=S(=O)(Nc1ncnc2scc(-c3ccc(F)cc3)c12)c1cc(F)ccc1F | -28.8 | -2.0 | 0.8 | 53.8* | 54.8* | 20.3*
CCc1c(C(=O)N/N=C/c2cccs2)nnn1-c1nonc1N | 9.7 | -7.6 | 3.6 | -1.4 | / | /
O=c1oc2ccccc2cc1-c1cn2ccccc2n1 | 3.6 | -11.7 | 2.1 | -0.7 | / | /
Cc1cc(C)c(C(=O)NC2CCCc3c2cnn3-c2cccc(C)c2C)o1 (stereo not drawn) | -1.2 | -5.8 | 0.3 | -10.9 | / | /
CC(/C=C1\SC(=S)N(NC(=O)c2ccc(C)cc2)C1=O)=C\c1ccccc1 | / | -10.8 | / | / | / | /
CC(=O)Oc1cccc(C(=O)Nc2cccc(C(=O)Nc3ccccc3C(=O)O)c2)c1 | -22.7 | -4.7 | -0.4 | 56.0* | 37.4* | 8.4*
CCOC(=O)C1=C(C)N=c2s/c(=C\c3ccc(OCC(=O)O)cc3)c(=O)n2C1c1ccccc1OC (stereo not drawn) | 11.7 | -2.7 | 0.5 | 31.4 | / | /
O=C(O)c1[nH]c2ccccc2c1C(c1cc(Br)ccc1O)c1c(C(=O)O)[nH]c2ccccc12 | -138.2 | -7.3 | -0.6 | 94.5* | 75.7* | 39.9*
COc1ccc(S(=O)(=O)/N=C2/NC(=O)/C(=C\c3ccco3)S2)cc1 | -14.5 | -4.8 | 3.5 | 64.9* | 44.4* | 12.3*
Cc1ccc(-n2c(=O)c(C#N)cc3c(=O)n4cccc(C)c4nc32)cc1 | 0.6 | -2.5 | -0.1 | 1.0 | / | /
COc1cccc(/C=C2/C(=O)NN(c3ccc(C)c(C)c3)C2=O)c1 | -6.2 | -1.8 | -1.2 | 71.9* | 34.0 | 9.5*
CCOC(=O)c1sc(N)c(C(=O)OCC)c1C | -4.2 | -3.2 | 0.9 | -2.5 | / | /
O=C(NCCN1CCCC1)c1ccc(Cl)cc1 | -4.2 | 0.0 | -0.9 | 2.1 | / | /
Cn1nc(C(C)(C)C)cc1C(=O)N1CCCCC1c1cc(C(=O)Nc2ccc3c(c2)OCO3)no1 (stereo not drawn) | -6.8 | 0.9 | -0.3 | 3.4 | / | /
CCCOc1ccc(/C=N/Nc2ccc(C(=O)O)cc2)c(OCCC)c1 | -33.6 | -3.4 | 1.7 | 54.6* | 60.2* | 21.8*
SMILES | sPLA2-III inh | bovine MsrA act | MsrA inh | rCAG binder | rCAG binder conf | DNA CAG counter
COc1ccc(CCn2c(O)cc3nn(-c4nc5ccccc5s4)c(=O)c-3c2C)cc1 | 7.8 | -3.1 | 1.3 | 66.9* | 84.0* | 50.9*
CCC1CN(C(=O)NCc2ccc(F)cc2)c2ccccc2O1 (stereo not drawn) | -1.9 | -1.5 | -0.7 | -4.6 | / | /
Clc1cccc(Cc2c(-c3cccc(Cl)c3)nc3ccc(Br)cn23)c1 | -4.8 | -1.7 | -0.1 | 10.1 | / | /
CCOC(=O)c1ccc(S(=O)(=O)Nc2cc(S(=O)(=O)Nc3ccc(OC)cc3)ccc2O)cc1 | -43.2 | -2.2 | -0.8 | 61.9* | 51.8* | 21.7*
COc1ccc(C(=O)/C(C#N)=N/Nc2cccc([N+](=O)[O-])c2)cc1 | -9.0 | -3.0 | 2.2 | 44.3* | 51.6* | 13.1*
Cc1cc(NS(=O)(=O)c2ccc(Nc3nc(-c4ccc(O)cc4)cs3)cc2)no1 | -42.1 | -2.9 | 0.3 | 51.8* | 33.3 | 9.7*
COc1cccc(/C=C2\SC(=S)N(NS(=O)(=O)c3ccc(C)cc3)C2=O)c1OC | -39.6 | -5.1 | 2.7 | 74.7* | 65.9* | 28.0*
N#CC(=Cc1ccccn1)c1nc(-c2ccc(Cl)cc2)cs1 | -7.4 | -2.2 | 0.3 | 16.1 | / | /
Cc1ccc(OCC(=O)Nc2nnc(S(=O)(=O)N3CCCCC3)s2)cc1 | 2.3 | -1.4 | 0.6 | 49.7* | 41.4* | 18.4*
O=C(Nc1ccc(Cl)cc1)c1cc2c(cc1O)[nH]c1ccccc12 | -36.8 | -7.2 | 1.0 | 90.6* | 85.1* | 53.3*
Cc1cc(C)cc(CC(=O)N2CCC2(C)C(=O)NS(=O)(=O)c2cccc(OC(F)F)c2)c1 (stereo not drawn) | -1.2 | -1.9 | 0.4 | 22.5 | / | /
O=C(NCc1ccc2c(c1)OCO2)C1CCCN1S(=O)(=O)c1ccc(F)cc1 (stereo not drawn) | 12.2 | -1.4 | 0.4 | -2.8 | / | /
Cc1ccccc1C(=O)Nc1cccc(C(=O)Nc2ccccc2C(=O)O)c1 | -12.0 | -1.2 | -0.5 | 36.3* | 23.2 | 2.7
COc1ccc(-c2cc(=O)n(-c3nc4ccccc4[nH]3)[nH]2)cc1 | 12.9 | -5.1 | 0.6 | 38.9* | 14.9 | 10.3*
COCCCNc1nc2ccccc2nc1NS(=O)(=O)c1cc(Cl)ccc1Cl | -35.8 | -4.4 | 2.5 | 50.0* | 47.6* | 14.5*
O=c1c(O)cccc2cc(O)c(O)c(O)c12 | -9.4 | -12.8 | 1.2 | 51.0* | 78.4* | 47.8*
COc1cccc(C=NNc2ccc([N+](=O)[O-])cn2)c1OC | -3.5 | -3.2 | -0.3 | 0.5 | / | /
Cc1cccc(S(=O)(=O)NC(=O)C2(C)CCN2C(=O)Cc2ccc(C(C)(C)C)cc2)c1 (stereo not drawn) | -12.9 | -2.3 | -0.3 | 40.3* | 34.0 | 7.5*
O=C(O)c1cc(S(=O)(=O)Nc2cc(Cl)ccc2Oc2ccccc2)ccc1O | -34.7 | -2.5 | 0.1 | 72.2* | 67.4* | 30.7*
CCOC(=O)CN1C(=O)N[C@@H](c2cccc(C(F)(F)F)c2)[C@H](C(C)=O)[C@H]1C | -7.2 | -4.4 | -0.2 | -7.5 | / | /
